90 compounds from PubChem BioAssay AID463173 (ICCB-Longwood Screening Facility, Harvard Medical School, 2010) can be followed below.

Among all 52,000 compounds or so, about 4,300 (8.3%) were called active. Only a selection was taken, and actives are over-represented in it overall. A number with no mark means an inactive call. Rule as the data show it: active = survival mostly below about 52% (no sharp cut-off); inactive = mostly above about 56%.

The test concerns DeltatarO mutant. The test can be described thus: growth inhibition of S. aureus wild type versus tarO mutant, primary screen, teichoic acid synthesis inhibitors, RN4220, OD600 (AID 463173). The conditions noted are these: OD600, 18 h, stronger effect = lower value, screened at 18.75 µg/mL (by protocol).
Regarding `CCCCN(CC)C(=O)Cn1c(=O)n(-c2ccc(OCC)cc2)c(=O)c2c3c(sc21)CCC3`, the survival was 78%.

For `CCCCCN1C(C(=O)c2ccccc2)=C(NC(C)=O)c2ccccc2S1(=O)=O`, the survival is 58%.

Regarding `Cc1ccc(NC(=O)CCS(=O)(=O)c2cccc3nsnc23)c(C)c1`, the survival was 61%.

In the case of `CCc1c(C)[nH][n+]2cnn(Cc3ccc(Cl)cc3)c2c1=O`, the survival is 89%.

With `CC(C)(C)C1CCc2nc(NC(=O)COc3ccc(F)cc3)sc2C1` (stereo not given), the survival is 115%.

Turning to `CCCCOc1ccc(C(=O)NCCc2csc(-c3cccc(F)c3)n2)cc1`, the survival was 96%.

Take `Cc1ccccc1OCC(=O)Nc1ccc(S(=O)(=O)N(Cc2ccccc2)c2ccccc2)cc1`: the survival was 66%.

`Cc1[nH]c2ccc(-c3nnc(SCC(=O)N4c5ccccc5CCc5ccccc54)o3)cc2c1C`: the survival is 89%.

With `CCc1cccc(NC(=O)c2ccc(CN3C(=O)C(C)=C(c4ccc(OC)cc4)S3(=O)=O)cc2)c1`, the survival was 71%.

Take `O=C(NCc1ccccc1)N1CCc2c(sc3c2CCCC3)C1c1ccccc1` (stereo not given): the survival was 75%.

In the case of `CC(=O)Nc1ccc(-c2cn(CC(=O)NN)cn2)cc1`, the survival is 111%.

`Cc1cccc(OCC(=O)Nc2ccc3nc(SCc4ccccc4)sc3c2)c1`: the survival was 112%.

Consider `COc1cc(NC(=O)c2cc3nc(-c4ccc(C)cc4)cc(C(F)(F)F)n3n2)cc(OC)c1OC`, for which the survival is 41% (active).

As to `O=C(CCC1N=C2c3ccccc3N=C(SCC(=O)Nc3ccccc3F)N2C1=O)NCc1cccs1` (stereo not given), the survival was 96%.

`COc1ccc(-n2nc3cc(C)c(NC(=O)Cc4ccc(Cl)cc4)cc3n2)cc1`: the survival is 56%.

Regarding `CCC1CN(C(=O)N2CCC(C(=O)NCc3cccc(C)c3)CC2)c2ccccc2O1` (stereo not given), the survival is 77%.

Regarding `COc1cccc(NC(=O)CCSc2nc(-c3ccco3)cc(C(F)(F)F)n2)c1`, the survival is 27% (active).

On to `Nc1ncnc2nc(SCC(=O)O)[nH]c12`, for which the survival was 86%.

Regarding `COCCNC(=O)C(=O)NCC(c1cccnc1)N1CCN(c2ccccc2F)CC1` (stereo not given), the survival is 70%.

For `Cc1nn(CC(=O)Nc2ccccc2F)c(=O)c2c(C)n(-c3ccc(Cl)cc3)nc12`, the survival was 102%.

With `Cc1ccccc1OC(=O)c1nc(SCc2ccccc2F)ncc1Cl`, the survival is 107%.

As to `CNC(=O)c1cc(-c2ccc(OC)cc2)nc2ccccc12`, the survival was 77%.

For `COc1ccc(-c2noc(-c3ccc(NCCc4ccccc4)c([N+](=O)[O-])c3)n2)cc1OC`, the survival was 57%.

As for `Cc1ccc(C)c(NC(=O)CSc2nnc3[nH]c(=O)cc(-c4ccccc4)n23)c1`, the survival is 105%.

For `COc1ccc(-c2nc3ccccc3s2)cc1NC(=O)COc1cccc(C)c1`, the survival was 16% (active).

With `C=CCN1C(=O)C2(C(C#N)=C(N)Oc3n[nH]c(COC)c32)c2ccccc21` (stereo not given), the survival was 109%.

Consider `CCCC1=Nc2cc(C(=O)NC3CCCC3)ccc2Sc2ccc(C)cc21`, for which the survival is 46% (active).

In the case of `O=S(=O)(c1ccc2ccccc2c1)n1nc(-c2ccco2)nc1NCc1ccc(F)cc1`, the survival was 106%.

Regarding `COc1ccc(CCNC(=O)CCn2c(=O)c3cccn3c3cccnc32)cc1OC`, the survival is 82%.

Turning to `CN(C)CCCNc1c2c(nc3cc(-c4cccc(F)c4)nn13)CCC2`, the survival is 103%.

On to `Cc1ccc(-n2c(=O)c3ccc(C(=O)NCc4ccccc4Cl)cc3n(CC(=O)Nc3ccc(C)cc3C)c2=O)cc1`, for which the survival was 79%.

Consider `COc1ccc(CC(=O)Nc2sc3c(c2C(=O)Nc2cccc(C)c2)CCCCC3)cc1`, for which the survival is 43% (active).

`Cc1ccc(S(=O)(=O)c2nnn3c2nc(NC2CCCCCC2)c2sccc23)cc1C`: the survival was -4% (active).

In the case of `Cc1nn(C(=O)COc2ccccc2)c(C)c1Sc1ccccc1`, the survival was 115%.

As to `COc1ccc(NC(=O)CCNS(=O)(=O)c2ccc3c(c2)CCCC(=O)N3)cc1`, the survival was 101%.

On to `Cc1nc(SCc2cccc(Cl)c2)nc2c1CCCC2`, for which the survival is -2% (active).

With `COc1ccc(NC(=O)Nc2nnc(N3CCCCCC3)s2)cc1`, the survival is 72%.

As to `COc1ccc(CCNC(=O)CCn2c(=O)c3ccccc3n(Cc3ccc(Cl)cc3)c2=O)cc1OC`, the survival was 119%.

In the case of `COCCNC(=O)CN1C(=O)COc2ccc(S(=O)(=O)N3CCOCC3)cc21`, the survival was 88%.

Turning to `COc1ccc(/C=C/C(=O)Nc2sc(C)c(C)c2C(=O)O)cc1`, the survival was 60%.

As to `CCn1c2ccccc2c2cc(CN3CCN(Cc4ccc(Cl)cc4)CC3)ccc21`, the survival was -1% (active).

On to `CC(=O)N1CCCC1c1nc2ccccc2n1Cc1ccc(F)cc1` (stereo not given), for which the survival was 85%.

For `CCOc1ccc2nc(SCC(=O)N(C)C3CCCCC3)c(C#N)cc2c1`, the survival was 89%.

For `CCOc1ccccc1CNC(=O)c1nc(-c2ccc(Cl)cc2)n2c1CCCCC2`, the survival is 67%.

As to `O=C(Cn1nnc(-c2ccccc2NC(=O)c2cnccn2)n1)Nc1ccc2c(c1)OCCO2`, the survival is 105%.

For the compound `COc1ccc(-c2cc(-c3ccc(F)cc3)nc3c2COc2ccc(F)cc2-3)cc1`, the survival is 65%.

For `CCn1nnc2cc(C(=O)Nc3ccc(C)c(Cl)c3)ccc21`, the survival is 54%.

As to `CC(C)c1ccc(NC(=O)CCNS(=O)(=O)c2ccc3c(c2)CCCC(=O)N3)cc1`, the survival was 77%.

For the compound `COc1cccc(N2C(=O)N(CC(=O)NCc3cccc(OC)c3OC)c3ccccc3S2(=O)=O)c1`, the survival was 95%.

Consider `CC1C(=NO)C(C)C(c2ccccc2)NC1c1ccccc1` (stereo not given), for which the survival was 99%.

As for `CCSc1nc2c([nH]c3ccccc32)c(=O)n1-c1cccc(OC)c1`, the survival was 94%.

On to `O=C(CSc1c2c(nc3ccc(Cl)cc13)CCCC2)N1CCN(c2cccc(Cl)c2)CC1`, for which the survival was 51% (active).

Consider `COc1ccc(OC)c(CCNC(=O)c2cc3c(s2)-c2c(C)cccc2OC3)c1`, for which the survival was 79%.

As to `Nc1ccc2nc(-c3ccc(O)cc3)sc2c1`, the survival was 120%.

For the compound `CCc1ccccc1NC(=O)Nc1nnc(N(C)Cc2ccccc2)s1`, the survival was 60%.

On to `COC(=O)c1ccc(CSc2nc3ccncc3n2Cc2ccc(F)cc2)cc1`, for which the survival was 93%.

As to `Cc1ccc2nc(COc3cccc(NC(=O)c4ccccc4Cl)c3)cc(=O)n2c1`, the survival is 75%.

As for `O=C1CC(C(=O)NCc2ccccc2)N=C(N2CCCCC2)N1` (stereo not given), the survival is 97%.

`CC(C)CCNC(=O)c1c[nH]c2ccc(S(=O)(=O)Nc3cccc(C(F)(F)F)c3)cc2c1=O`: the survival was 74%.

As to `CCC(=O)N1CCc2cc(S(=O)(=O)CCC(=O)N3CCN(c4cccc(C)c4)C(C)C3)ccc21` (stereo not given), the survival was 76%.

On to `Cc1cccc(NC(=O)c2ccc(F)c(S(=O)(=O)N3CCN(c4ccc(F)cc4)CC3)c2)c1`, for which the survival was -1% (active).

`COc1ccc(-c2cc(=O)oc3c4c(ccc23)OCN(Cc2cccc(OC)c2)C4)cc1`: the survival is 38% (active).

For the compound `Cc1ccc2cc3cc(C(=O)N4CCN(c5ccccc5)CC4)oc3nc2c1`, the survival is 61%.

`CCc1ccc(NC(=O)Cc2csc(COc3cccc(C)c3)n2)cc1`: the survival is 88%.

`COc1ccc(NC(=O)c2c(C)oc3ccc(O)c(CN4CCC(C)CC4)c23)cc1`: the survival is 57%.

As to `COc1ccc(OC)c(NC(=O)Nc2c(C)n(C)n(-c3ccccc3)c2=O)c1`, the survival is 88%.

Turning to `Cc1ccccc1C(=O)Nc1c(C)nc2ccccn2c1=O`, the survival was 37% (active).

As to `O=C(CN1C(=O)CSC1=O)c1ccccc1`, the survival is 88%.

For the compound `CCC(C)NC(=O)c1cc2cc(S(=O)(=O)N3CCCCC3)ccc2n1C` (stereo not given), the survival was 55%.

Consider `Cc1ccc2oc(C(=O)Nc3cccc(Cl)c3)cc(=O)c2c1`, for which the survival was 92%.

Consider `COc1ccc(-c2cc3nc(-c4ccc(Br)cc4)cc(C(F)(F)F)n3n2)cc1`, for which the survival is 51%.

Consider `NC(=O)c1cc(Cl)nc2ccccc12`, for which the survival is 81%.

Turning to `CC(C)(C)c1ccc(C(=O)NCC(c2ccco2)S(=O)(=O)c2ccccc2)cc1` (stereo not given), the survival is 101%.

For `O=C(OCc1cc(=O)n2c3c(sc2n1)CCCC3)c1cccc(NC(=O)c2ccccc2F)c1`, the survival was 115%.

As to `COc1ccc(C2=C(C)C(=NCCCN3CCN(c4cc(Cl)ccc4C)CC3)NS2(=O)=O)cc1`, the survival is 59%.

Regarding `COc1ccc(C(=O)CC2(O)C(=O)N(Cc3cccc(C(F)(F)F)c3)c3ccccc32)cc1` (stereo not given), the survival is 33% (active).

`CN1CCN(S(=O)(=O)c2cccc(S(=O)(=O)c3ccc(Cl)c(Cl)c3)c2)CC1`: the survival is 102%.

Turning to `CCOC(=O)c1c(C)[nH]c(C)c1S(=O)(=O)N1CCC(C(=O)Nc2ccc(C)c(N(C)C)c2)CC1`, the survival is 84%.

As for `Cc1cc(NC2C3CC4CC(C3)CC2C4)n2ncnc2n1` (stereo not given), the survival was 105%.

Consider `Cc1c(-c2cccc(NC(=O)Nc3ccc(Cl)cc3)c2)nc2ncccn12`, for which the survival was -2% (active).

`Cc1ccc(S(=O)(=O)N(CCO)Cc2ccccc2)cc1`: the survival is 87%.

As to `Cc1ccc(CN(C(=O)COc2ccccc2[N+](=O)[O-])c2ccccn2)cc1`, the survival was 46%.

On to `CCOC(=O)N1CCC(NC(=O)c2cnn(-c3cccc(C)c3)c2-n2cccc2)CC1`, for which the survival was 85%.

As for `Cc1cccc(OCC(=O)Nc2nc3c(s2)CC(C(C)(C)C)CC3)c1C` (stereo not given), the survival was 105%.

Turning to `Cc1ccc2c(=O)cc(C(=O)Nc3ccc(S(=O)(=O)N4CCCC(C)C4)cc3)oc2c1C` (stereo not given), the survival is 51% (active).

Regarding `O=C(NN=C1CCCCC1)c1n[nH]c2c1CCC2`, the survival is 97%.

Take `Cc1cccc(-c2nc(CSCC(=O)NCCc3ccc(Cl)cc3)c(C)o2)c1`: the survival was -7% (active).

Take `COc1ccc(NC(=O)c2ccco2)cc1NC(=O)c1cc(Cl)ccc1OC`: the survival is 49%.

`Cc1cc(C)cc(OCCSc2nc(-c3cccs3)nc3cc(=O)[nH]n23)c1`: the survival is 67%.

For `COc1cc(OC)c(Nc2ncnc3onc(-c4cccc(Cl)c4)c23)cc1Cl`, the survival was 73%.
